# An excerpt weighted towards active compounds, which were near 1.1% of everything screened.
# RGS4 inhibitor = blocks human RGS4-accelerated GTP hydrolysis; P49798; Transcreener GDP fluorescence polarization, RGS4-accelerated GTP hydrolysis; Potency, µM (titrated, usually from 114 µM), inactives show top-dose activity change, negative = inhibition, actives largely listed as inhibitors; 0.039% of 390,000 active; also: potency is read from the fitted curve at half-maximal effect; % is scaled to controls: 0 for no effect and ±100 for the full control effect; nearly all actives have a fitted effect of over 75% in size
# Target sequence (P49798 whole entry, looked up): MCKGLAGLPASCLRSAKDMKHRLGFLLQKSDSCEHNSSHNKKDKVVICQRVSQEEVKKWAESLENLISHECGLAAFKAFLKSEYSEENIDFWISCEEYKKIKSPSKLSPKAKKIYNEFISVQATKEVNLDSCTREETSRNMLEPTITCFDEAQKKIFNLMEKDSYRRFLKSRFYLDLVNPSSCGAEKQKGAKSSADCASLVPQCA
#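 MLSMR compounds (23 nl, pin-transferred) preincubated 10 min at room temperature with a 500nM (2x) first reagent, then RGS4 at 900nM (2x) plus Transcreener GDP mix added; fluorescence polarization (620/688 nm) read before and after 90 min at 30 °C.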
# p53 reactivation = re-activators of mutant p53 | 0.063% of 320,000 active | Potency, µM (top dose mostly 92.2 µM), without a hit: at the highest dose activity change, positive = activation, hits mostly activators | H1299 p53-A138V BP100-luciferase reporter, luminescence, 24 h | AID 504706; also: potency is read from the fitted curve at half-maximal effect; % of control where 0% means no effect; nearly all actives have a fitted effect of over 45% in size
#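 p53-null H1299 cells stably carrying temperature-sensitive p53-A138V and a BP100-luciferase reporter were pinned with compounds (4-point, 1:5 series) and held 24 hrs at 37 deg C. Luminescence was read 10 min after detection reagent.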
# LDHA inh = blocks human lactate dehydrogenase A. AID 1347041. 0.15% of 480,000 active. activity change, % (values are at about 110 or 230 µM). P00338. purified LDHA, NADH/diaphorase-resazurin fluorescence; hits give low values; in the data active = activity change below about -30%; inconclusive = mostly about -25% to -30%;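 also: plate controls were DMSO wells for no effect and wells without enzyme for full effect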
#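 LDH5 2 nM; NADH 0.06 mM, pyruvate 0.2 mM; 200 mM Tris pH 7.4, EDTA, Tween-20; 5 min RT. Detection: diaphorase 0.133 mg/mL + resazurin 37 µM, fluorescence ex540/em590 at 0 and 20 min; normalized to enzyme-free and DMSO wells.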
# PTHR1 agonist = agonists of human PTHR1 parathyroid hormone receptor. 0.075% of 410,000 active. Potency, µM (titrated, usually from 115 µM), inactives show at the top dose activation, usual class: activators. HEK293 GP2 PTHR1 cells, GloSensor cAMP luminescence, 1 h; also: potency is read from the fitted curve at half-maximal effect; nearly all actives have a fitted effect of over 55% in size
#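 HEK-293-derived GP2 cells expressing PTHR1 and a GloSensor cAMP reporter, 3,000/well, plated overnight, given luciferin plus IBMX (each 0.5 mM as added) for 1 h at 37 °C, then compound for 1 h at 37 °C. Luminescence was read after 15 min at room temperature.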
# BRCA1 expr up = BRCA1 expression activation. MCF7-BRCA1-FFLuc reporter, luminescence, 48 h; response scale: scaled: vehicle 0%, 10 µM genistein 100%. Potency, µM (doses to about 46.1 µM), for inactives: top-dose activation, usual class: activators. 1.1% of 380,000 active. AID 624202; also: potency is read from the fitted curve at half-maximal effect; nearly all actives have a fitted effect of over 80% in size
#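 Quantitative HTS in MCF7 cells stably reporting BRCA1 expression via firefly luciferase. Compound treatment lasts 48 h at 37 °C in phenol-red free MEM. Activation is expressed relative to genistein at 10 microM and DMSO.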
# * hit, by the source's call; i = inactive; ? = inconclusive; . = no result given; ! = a repeat was not active; [ ] = dose if it differs, or a comment. Unless noted, calls follow the shape of the dose curve; as a rule, active = well fitted curve in the direction sought with a large enough effect; inconclusive = small, poorly fitted or top-dose-only effect, or another doubt; inactive = no such curve, though single readings can be large; an effect the other way counts as inactive or inconclusive.
SMILES,RGS4 inhibitor,p53 reactivation,LDHA inh,PTHR1 agonist,BRCA1 expr up
Cc1ccsc1/C=N/n1cnc2sc(C)c(C)c2c1=O,28.0%,?,-2.9,-15.0%,11.2µM*
Cc1csc(NC(=O)CCc2ncc(-c3c(F)cccc3F)o2)n1,.,.,5.3,.,.
O=C(COc1ccccc1Cl)Nc1ccc(Cl)cn1,-13.8%,.,0.4,-5.5%,10µM*
O=C(/C=C/c1ccco1)OC(C(=O)c1ccccc1)c1ccccc1 (configuration not stated),.,.,-4.4,.,.
COc1ccc(C2N=C(N)Nc3nc4ccccc4n32)cc1 (configuration not stated),-22.0%,.,-7.7,50.1µM*,.
C(=N\Nc1nc2ccccc2[nH]1)/c1ccccc1,-3.2%,-1.3%,-4.0,-37.4%,?
CCSC1=C(C#N)C(c2ccc(C)cc2)C2=C(CCCC2=O)N1 (configuration not stated),.,.,-9.7,.,.
COc1cc(/C=C/C(=O)NC(=O)c2ccccc2O)ccc1O,-53.7%,-10.3%,-7.1,-10.6%,?
COc1cc(Cl)c(C)cc1NC(=O)CSc1ncc(S(=O)(=O)c2ccc(C(C)(C)C)cc2)c(=O)[nH]1,-50.4%,.,-39.1*,-23.6%,.
Cc1cc(-c2ccc(F)cc2)nc2cc(C(N)=O)nn12,-5.2%,-2.4%,-2.9,-5.1%[57.5 µM],0.0%
Cc1cc2nc(N3CCN(C(=O)c4ccco4)CC3)sc2cc1C,-26.7%,?,-3.2,-92.0%,?
Cc1ccc(NC(=S)NC(=O)C2CC2)c(C)c1,-14.6%,?,-0.5,-18.8%,11.2µM*
O=C(CSc1nnc2ccccn12)N1CCc2ccccc2C1,-3.8%,28.9%,-2.8,-11.7%[57.5 µM],?
CCOC(=O)C1=C(C)N(C[C@@H]2CC[C@@H](Cc3ccc4cc(OC)ccc4c3)O2)C(=O)NC1c1ccc(OC)cc1 (some centres not stated),15.5%,-1.2%,1.8,-59.0%,-19.6%
O=C(CSc1cn(Cc2ccccc2)c2ccccc12)Nc1nccs1,-11.5%,?,0.3,-11.3%,11.2µM*
Nc1ccccc1C#Cc1ccccc1,6.7%,16.3%,1.2,-50.1%,11.2µM*
C=CCNc1nc(-c2cccnc2)nc2ccccc12,.,.,-1.4,.,.
CCc1ccc(Oc2cc(C)nc(N)n2)cc1,-4.2%,?,2.9,-22.7%,3.16µM*
Nc1n[nH]c(N)c1N=Nc1ccc2c(c1)OCO2,-19.9%,7.0%,4.9,i,10µM*
CC(=O)c1ccc(OCc2cc(C(=O)N(C)C3CCOC3)no2)cc1 (configuration not stated),-0.2%,-1.2%,3.5,?,12.6µM*
COc1ccc(C(=O)Nc2cnc(NC(=O)c3cccs3)cc2C)cc1,-14.9%,12.9%,16.5,i,7.08µM*
CC(=O)Nc1ccc2nc(SCC(=O)Nc3ccc(N4CCOCC4)c(Cl)c3)sc2c1,-32.0%,7.1%,-9.0,-11.1%[57.5 µM],12.6µM*
CC(=O)Oc1ccc2cc(-c3nc(-c4ccc(C)cc4)no3)c(=O)oc2c1,.,.,-6.7,.,.
Cn1nnc(-c2ccc(OCc3ccccc3F)cc2)n1,-3.6%,.,-3.8,-88.7%[57.5 µM],?
CC(C)c1ccc(CNC(=O)CSc2nc3ccccc3o2)cc1,.,.,4.6,.,.
SMILES,RGS4 inhibitor,p53 reactivation,LDHA inh,PTHR1 agonist,BRCA1 expr up
Cc1ccc(Nc2nc(N)nc(CSc3nc(C)cc(C)n3)n2)cc1,-28.3%,.,-2.4,i,-16.0%
CCCCCC(=O)N1C[C@@H](n2cc(C3CC3)nn2)[C@H](O)C[C@@H]1c1ccc(C)cc1,.,.,-31.9*,-16.8%,-0.4%
COc1ccc(OC)c(C2N=C(N)Nc3nc4ccccc4n32)c1 (configuration not stated),20.7%,.,-11.5,-18.0%,7.0%
COc1ccc(CNC(=O)c2ccc3c(c2)NC(=O)CCS3)cc1,.,.,0.5,.,.
C=Cc1c(C)c2cc3[nH]c(cc4nc(cc5nc(cc1[nH]2)C(C)=C5CCC(=O)O)C(CCC(=O)O)=C4C)c(C)c3C=C,9.47µM*!,-2.3%,-5.2,-1.7%,-31.8%
COc1ccccc1/C=C/C(=O)NCCC1=CCCCC1,-6.7%,-0.9%,-7.9,-6.4%,2.82µM*
Cc1c(C2=CCN(S(=O)(=O)c3ccc(Br)cc3)CC2)c2ccccc2n1CC(=O)N1CCCC1,7.5%,.,6.6,-35.4%,.
COc1ccc(C(=O)Nc2cc(C)c(NC(=O)c3ccccn3)cn2)cc1,-24.2%,20.3%,-4.4,-25.7%,?
Cc1ccccc1-c1nnc(SCc2ccccc2F)o1,7.3%,?,3.4,-79.4%[57.5 µM],?
CCOc1ccc(/C=N/N(C)c2ccccc2)cc1OC,-10.9%,?,1.2,-10.2%[57.5 µM],4.47µM*
CCCC/C(=N/NC(=S)Nc1cccc(C)c1)c1ccccc1,.,.,-8.2,.,.
